# Measurements: PubChem BioAssay AID651687 (Broad Institute, 2012)
# In all, about 350,000 compounds went through this assay and about 600 (0.17%) were called active. What follows is part of a selection rich in actives, with near analogues and random picks from the rest. Unmarked numbers belong to inactive results.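 Rule for the calls: active = every replicate shows inhibition of at least 40%; inconclusive = mean inhibition at least 40% but some replicate below; inactive = the rest.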
# Assay: inhibitors of PGC1a acetylation signal, primary screen, cell-based, U2OS, AlphaScreen, inhibitor mode (AID 651687);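 note: 0% = neutral control wells and 100% = positive control wells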
# Settings: AlphaScreen anti-acetyl-lysine, at 15.6 µM, stronger effect = higher value, with virally co-expressed GCN5 acetyltransferase
row,SMILES,inhibition
1,O=C(C1CC1)N1CC(=O)N2[C@H](CO)[C@@H](c3ccc(-c4ccccc4F)cc3)[C@@H]2C1,6.24%
2,CO[C@@H]1CN(C)C(=O)c2cc(NC(=O)Nc3cccc(Cl)c3)ccc2OC[C@@H](C)N(C)C[C@@H]1C,7.96%
3,C[C@@H](NC(=O)C[C@@H]1CC[C@@H]2[C@H](COC[C@@H](O)CN2C(=O)Nc2cccc(F)c2)O1)c1ccccc1,0.238%
4,CO[C@H]1CN(C)C(=O)c2ccc(NC(=O)NC(C)C)cc2OC[C@@H](C)N(C(=O)CN(C)C)C[C@H]1C,9.74%
5,Clc1ccc(C[n+]2cc(-c3ccccc3)n3c2CCC3)cc1,-17.2%
6,COc1ccc(N2CCC(N3CCN(C)C(CCO)C3)CC2)cc1 (configuration not stated),0.824%
7,Cc1ccc(S(=O)(=O)N2C[C@H](O)COC[C@@H]3O[C@@H](CC(=O)NCC4CCCCC4)CC[C@H]32)cc1,-0.708%
8,C/C(Cc1ccccc1)=N\NC(=O)CNC(=O)c1ccccc1Cl,5.72%
9,N#CC1=C(N)Oc2cc(N)ccc2C1c1ccccc1 (configuration not stated),-1.66%
10,CN1c2ccc(-c3cccc(F)c3)cc2[C@H]2[C@H](CCN2C(=O)c2cccc(F)c2)[C@H]1CO,-7.12%
11,Cc1ccc(S(=O)(=O)N[C@@H]2CC[C@@H](CCn3cc(C(C)C)nn3)O[C@H]2CO)cc1,-5.62%
12,COc1ccc(NC(=O)Nc2ccc3c(c2)C(=O)N([C@@H](C)CO)C[C@H](C)[C@@H](CN(C)S(=O)(=O)c2ccc(Cl)cc2)O3)cc1,-2.11%
13,COc1ccc(NC(=O)N2CC(=O)N3[C@H](CO)[C@@H](c4ccc(-c5ccc(C)cc5)cc4)[C@H]3C2)cc1,5.16%
14,O=C(Nc1ncccc1O)c1ccc(C(=O)c2ccccc2)cc1,5.14%
15,COCC(=O)N1CC(=O)N2[C@H](C1)[C@@H](c1ccc(C#Cc3cccc(OC)c3)cc1)[C@@H]2CO,-0.955%
16,O=C(NC1=CC(=O)c2ccccc2C1=O)c1ccccc1,80.8% (active)
17,Cc1cc(C(=O)Nc2cccc3c2O[C@@H](CN(C)S(=O)(=O)c2ccc(F)cc2)[C@@H](C)CN([C@H](C)CO)C3=O)n(C)n1,4.7%
